Reference: PubChem BioAssay
Activity calls are given as the source filed them. Unless noted, how the calls were made is not given here.

Key:
[1] = resazurin metabolic signal in HepG2 cells – cell-based, resazurin fluorescence, 24 h, PK04 Diversity Set, profiling panel (AID 1172); settings: HepG2 viability, higher = more signal
[2] = budding yeast growth changes without added modifier – OD600, strain BY4716, 24 h, basal condition, primary screen (AID 1173); settings: S. cerevisiae BY4716 growth, OD600, 24 h; higher = more signal, called active from +8 up or from −8 down
[3] = viability profiling in MM1S myeloma cells – cell-based, resazurin fluorescence, basal, 24 h, PK04 Diversity Set, profiling panel (AID 1174); settings: higher = more signal, called active from +8 up or from −8 down;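 further: MM1S multiple myeloma cell line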
[4] = molecular target: Dihydroorotate dehydrogenase (quinone), mitochondrial (Plasmodium falciparum (isolate 3D7)) (UniProt Q08210); test: inhibition of P. falciparum DHODH – biochemical, C-terminal His tag, absorbance 600 nm, primary screen (AID 1175); settings: PfDHODH enzyme, DCIP absorbance 600 nm; higher = more signal, called active from +8 up or from −8 down;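 further: recombinant parasite enzyme with a five histidine tag at its C terminus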
[5] = inhibition of PAO1 biofilm formation – strain PAO1, LB-PBS medium, absorbance 600 nm, primary screen (AID 1176); settings: P. aeruginosa PAO1 growth/biofilm, A600, 12 h; higher = more signal
[6] = growth modulation of vineyard yeast isolate – strain RM11-1a, OD600, basal, 24 h, primary screen (AID 1177);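 further: cultures grown under basal conditions with no added stressor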; settings: S. cerevisiae RM11-1a growth, OD600, 24 h; higher = more signal, called active from +8 up or from −8 down
[7] = growth of efflux-deficient E. coli DRC39 – strain DRC39, OD650, 24 h, E. coli filamentation inducers, primary screen (AID 1178);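 further: growth measured as culture turbidity by optical density at 650 nm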; settings: E. coli DRC39 acrAB, higher = more signal, called active from +8 up or from −8 down
[8] = growth of efflux-deficient E. coli DRC39 – strain DRC39, OD650, 48 h, E. coli filamentation inducers, primary screen (AID 1179);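 further: screen aims at cell division blockers that make cells filament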; settings: E. coli DRC39 delta-acrAB growth, higher = more signal, called active from +8 up or from −8 down
[9] = viability profiling in RPMI8226 myeloma cells – cell-based, resazurin fluorescence, basal, 24 h, PK04 Diversity Set, profiling panel (AID 1180); settings: higher = more signal;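 further: RPMI8826 multiple myeloma cell line at 5000 cells per well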
[10] = molecular target: E3 ubiquitin-protein ligase XIAP (Homo sapiens) (UniProt P98170); test: small molecules binding XIAP protein – biophysical, small-molecule microarray, fluorescence 635 nm, primary screen (AID 1181); settings: higher = more signal;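 further: score merges 667 nm emission and signal to noise over triplicate slides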
[11] = system: XIP peptide (Xip251-270) binding; test: XIP fragment 251-270 binding compounds – biochemical, small-molecule microarray, fluorescence 635/667 nm, 0.1 µg/mL protein, primary screen (AID 1182); settings: fluorescent protein binding, 635 nm, higher = more signal, called active from +8 up or from −8 down
[12] = system: XIP peptide (Xip251-270); test: compounds binding XIP fragment 251-270 – biochemical, small-molecule microarray, fluorescence 635/667 nm, 0.5 µg/mL protein, primary screen (AID 1183); settings: fluorescence 635 nm, higher = more signal
[13] = blood-stage malaria parasite viability loss – strain 3D7, DAPI fluorescence, 100 nL, primary screen (AID 1184);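 further: parasites grown inside human red blood cells in medium with human serum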; settings: P. falciparum 3D7 growth, 3 d, higher = more signal
[14] = molecular target: Homeobox protein Hox-A13 (Mus musculus) (UniProt Q62424); test: disruptors of Hoxa13 oligonucleotide interaction – biochemical, fluorescence polarization, labeled oligonucleotide, primary screen (AID 1185); settings: Hoxa13:DNA binding, 15 min, higher = more signal, called active from +8 up or from −8 down
Homeobox protein Hox-A13 (Mus musculus), sequence (Q62424 whole entry, looked up): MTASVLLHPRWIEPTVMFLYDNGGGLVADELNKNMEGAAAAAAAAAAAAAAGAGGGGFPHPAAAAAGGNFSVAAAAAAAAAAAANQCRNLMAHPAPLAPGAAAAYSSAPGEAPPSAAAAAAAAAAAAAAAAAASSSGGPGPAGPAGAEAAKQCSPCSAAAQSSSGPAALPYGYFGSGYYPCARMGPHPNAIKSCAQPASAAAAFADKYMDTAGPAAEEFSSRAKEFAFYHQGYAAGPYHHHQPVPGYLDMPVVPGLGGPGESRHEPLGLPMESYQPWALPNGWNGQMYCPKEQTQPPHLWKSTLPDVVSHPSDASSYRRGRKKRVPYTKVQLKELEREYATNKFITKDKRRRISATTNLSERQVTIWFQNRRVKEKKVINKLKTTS

Dihydroorotate dehydrogenase (quinone), mitochondrial (Plasmodium falciparum (isolate 3D7)), sequence (Q08210 whole entry, looked up): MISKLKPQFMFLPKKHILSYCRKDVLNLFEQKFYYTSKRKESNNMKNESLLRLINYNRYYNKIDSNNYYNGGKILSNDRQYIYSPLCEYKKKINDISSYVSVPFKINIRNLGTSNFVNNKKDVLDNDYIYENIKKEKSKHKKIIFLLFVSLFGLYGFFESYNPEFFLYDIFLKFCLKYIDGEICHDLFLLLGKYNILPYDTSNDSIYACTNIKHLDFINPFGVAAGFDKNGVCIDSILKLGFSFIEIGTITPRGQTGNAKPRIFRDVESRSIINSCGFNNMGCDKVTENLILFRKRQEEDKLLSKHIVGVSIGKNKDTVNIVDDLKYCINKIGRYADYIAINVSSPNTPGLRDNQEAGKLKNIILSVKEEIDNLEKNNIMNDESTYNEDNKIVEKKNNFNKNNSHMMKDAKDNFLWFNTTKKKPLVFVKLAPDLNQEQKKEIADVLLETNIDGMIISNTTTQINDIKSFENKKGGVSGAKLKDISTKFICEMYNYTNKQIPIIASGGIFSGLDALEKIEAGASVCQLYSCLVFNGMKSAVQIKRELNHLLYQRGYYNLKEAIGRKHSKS
E3 ubiquitin-protein ligase XIAP (Homo sapiens), sequence (P98170 whole entry, looked up, the tested form may be a part): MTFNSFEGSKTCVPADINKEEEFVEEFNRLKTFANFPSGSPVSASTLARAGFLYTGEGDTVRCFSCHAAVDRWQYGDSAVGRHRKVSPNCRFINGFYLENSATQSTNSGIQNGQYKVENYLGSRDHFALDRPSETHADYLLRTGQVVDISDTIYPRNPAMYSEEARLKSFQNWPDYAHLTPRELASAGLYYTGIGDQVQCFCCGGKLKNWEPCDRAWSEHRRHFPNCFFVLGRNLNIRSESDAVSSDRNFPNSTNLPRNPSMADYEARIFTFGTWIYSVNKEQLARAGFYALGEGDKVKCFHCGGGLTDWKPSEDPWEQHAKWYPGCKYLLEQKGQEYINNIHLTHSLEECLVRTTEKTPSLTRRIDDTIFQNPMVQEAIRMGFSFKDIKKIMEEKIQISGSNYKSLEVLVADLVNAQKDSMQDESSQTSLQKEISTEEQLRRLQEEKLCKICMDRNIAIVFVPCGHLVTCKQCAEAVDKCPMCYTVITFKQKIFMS

| SMILES | z-score [1] | z-score [2] | z-score [3] | composite z-score [4] | z-score [5] | z-score [6] | z-score [7] | z-score [8] | z-score [9] | composite z-score [10] | composite z-score [11] | composite z-score [12] | z-score [13] | z-score [14] |
| --- | --- | --- | --- | --- | --- | --- | --- | --- | --- | --- | --- | --- | --- | --- |
| COC(=O)CC1OC1[C@H](C)[C@@H](OC)C(C)C (some centres undefined) | -0.863 | -4.59 (inactive) | -1.91 (inactive) | -3.39 (inactive) | 0.699 (inactive) | 0.748 (inactive) | 0.487 (inactive) | 0.293 (inactive) | -1.43 | -0.313 | -0.0835 (inactive) | -0.739 | 0.599 | -4.65 (inactive) |
| CCN1C(=O)[C@H]2[C@H]3[C@H](O)[C@H](O)CC(=NO[C@@H]4O[C@H](CO)[C@@H](O)[C@H](O)[C@H]4O)[C@@H]3CC[C@H]2C1=O | -0.59 | -0.369 (inactive) | -0.596 (inactive) | -0.794 (inactive) | -0.343 (inactive) | -0.654 (inactive) | 0.226 (inactive) | 0.117 (inactive) | -0.922 | 0.0623 | -0.232 (inactive) | -0.321 | 1.82 | -0.0696 (inactive) |
| CCN1C(=O)[C@H]2[C@H]3[C@H](O)[C@H](O)CC(=NOCC=C(C)CCC=C(C)C)[C@H]3CC[C@H]2C1=O | -0.337 | -0.327 (inactive) | -0.944 (inactive) | -0.962 (inactive) | 0.164 (inactive) | -0.414 (inactive) | 0.445 (inactive) | 0.314 (inactive) | -1.23 | -0.0988 | 1.09 (inactive) | 0.762 | 1.97 | 0.0102 (inactive) |
| COc1ccc(O[C@H]2C=C[C@@H](c3ccccc3)O[C@@H]2COC(=O)N2CCCCC2)cc1 | 0.54 | 0.666 (inactive) | 0.0872 (inactive) | 0.0964 (inactive) | -0.139 (inactive) | -0.499 (inactive) | 0.396 (inactive) | 0.349 (inactive) | 0.883 | -0.234 | -0.275 (inactive) | -0.216 | -0.43 | -3.83 (inactive) |
| CCCNC(=O)OC[C@H]1O[C@H](CCON=CC[C@@H]2C=C[C@H](OC(C)=O)[C@@H](COC(C)=O)O2)C=C[C@@H]1Oc1ccc(OC)cc1 | 0.261 | 1.4 (inactive) | -0.387 (inactive) | -0.584 (inactive) | 0.0282 (inactive) | 0.394 (inactive) | 0.426 (inactive) | -0.371 (inactive) | 0.477 | -0.128 | 0.27 (inactive) | 0.512 | -0.133 | -6.56 (inactive) |
| CCCCc1nc2c(c3c1C[C@H](C)OC3)CN(CCC(C)C)CC2 | -0.165 | -2.07 (inactive) | 0.431 (inactive) | -0.847 (inactive) | 0.332 (inactive) | -0.674 (inactive) | 0.56 (inactive) | -0.104 (inactive) | 1.2 | 0.0133 | 0.172 (inactive) | 0.715 | -0.522 | -5.63 (inactive) |
| C#CCCCON=C1C[C@@H](O)[C@@H](O)[C@@H]2[C@@H]3C(=O)N(Cc4ccccc4)C(=O)[C@@H]3CC[C@H]12 | 1.02 | -1.43 (inactive) | 0.582 (inactive) | -0.794 (inactive) | 0.495 (inactive) | -1.59 (inactive) | -0.039 (inactive) | -0.923 (inactive) | 0.781 | -0.256 | 0.136 (inactive) | -0.102 | -0.677 | -3.05 (inactive) |
| CCN1C(=O)[C@H]2[C@H]3[C@H](O)[C@H](O)CC(=NOCc4ccccc4)[C@H]3CC[C@H]2C1=O | -0.322 | -0.0753 (inactive) | -0.344 (inactive) | -0.422 (inactive) | 0.164 (inactive) | -0.889 (inactive) | 0.114 (inactive) | 0.293 (inactive) | -0.855 | 0.0785 | -0.0513 (inactive) | 0.172 | 0.783 | -1.15 (inactive) |
| C[C@@H](c1ccccc1)N1C(=O)[C@H]2[C@H]3[C@H](O)C=CC(=O)[C@@H]3CC[C@H]2C1=O | -0.0507 | -0.697 (inactive) | 0.711 (inactive) | -0.366 (inactive) | -0.319 (inactive) | -0.701 (inactive) | 0.0826 (inactive) | -0.286 (inactive) | 0.982 | 0.126 | 0.146 (inactive) | 0.014 | -0.173 | -0.308 (inactive) |
| Cc1cc(C)c(-c2cc([C@H](C)ON=C3[C@H]4CCn5c(=O)n(-c6ccccc6)c(=O)n5[C@H]4[C@H](O)[C@@H]4O[C@H]34)on2)c(C)c1 | -0.991 | -0.752 (inactive) | -1.89 (inactive) | -0.297 (inactive) | -0.242 (inactive) | 0.615 (inactive) | 0.663 (inactive) | 0.421 (inactive) | -2.22 | -0.196 | 2.08 (inactive) | 0.0933 | 0.173 | -4.69 (inactive) |
| c1ccc(C2NCCc3c2[nH]c2ccccc32)cc1 (centres undefined) | 0.278 | -2.91 (inactive) | -0.104 (inactive) | -11 (active) | 0.107 (inactive) | -0.104 (inactive) | -0.832 (inactive) | -1.79 (inactive) | -0.326 | 0.0043 | 0.657 (inactive) | 0.4 | -0.811 | -0.654 (inactive) |
| CO[C@H]1COC(=O)[C@H](C)COC(=O)CC=C[C@@H](C)[C@H](OC)COC(=O)CC=C[C@@H]1C | -0.194 | -0.754 (inactive) | -0.152 (inactive) | -0.365 (inactive) | -0.167 (inactive) | -0.192 (inactive) | 0.778 (inactive) | 0.804 (inactive) | 0.129 | -0.0117 | 0.159 (inactive) | -0.0452 | 1.7 | 0.149 (inactive) |
| CCc1cc2c(nc1CC)CCN(CCC(C)=NOC(C)CN1CCCc3nc(C)c(C)cc31)C2 (centres undefined) | -0.644 | -0.822 (inactive) | -0.845 (inactive) | 0.244 (inactive) | 0.429 (inactive) | -0.173 (inactive) | 0.278 (inactive) | -1.71 (inactive) | -0.615 | 1.13 | 1.36 (inactive) | 0.561 | 0.74 | -9.89 (active) |
| CC=CC1=C(CO)[C@H](O)[C@H]2O[C@H]2[C@H]1O | -0.557 | 0.977 (inactive) | -0.667 (inactive) | 0.439 (inactive) | -0.47 (inactive) | 0.618 (inactive) | -0.227 (inactive) | -0.299 (inactive) | 0.0421 | 0.0774 | -0.461 (inactive) | -0.229 | 0.337 | -0.532 (inactive) |
| CCOC(=O)NN=C1C[C@@H](O)[C@@H](O)[C@@H]2[C@@H]3C(=O)N(C4CCCCC4)C(=O)[C@@H]3CC[C@H]12 | -0.912 | 0.486 (inactive) | -0.74 (inactive) | 0.406 (inactive) | -0.0941 (inactive) | 0.0422 (inactive) | -0.43 (inactive) | -0.358 (inactive) | -0.927 | -0.0246 | 0.67 (inactive) | 0.485 | -1.68 | -1.77 (inactive) |
| COc1cccc([C@H]2Oc3ccc(OC)cc3C(=NO[C@H](C)c3cn([C@@H]4COC[C@H]4O)nn3)[C@@H]2O)c1 | -0.859 | -0.117 (inactive) | 0.0029 (inactive) | -2.1 (inactive) | -0.409 (inactive) | -0.761 (inactive) | -0.537 (inactive) | -2.22 (inactive) | -0.238 | 0.0264 | 0.0524 (inactive) | -0.561 | -0.866 | -2.61 (inactive) |
| C#CCCCON=C1C[C@@H](O)[C@@H](O)[C@@H]2[C@@H]3C(=O)N([C@@H](C)c4ccccc4)C(=O)[C@@H]3CC[C@H]12 | -0.331 | -1.27 (inactive) | 0.8 (inactive) | -2.87 (inactive) | -0.389 (inactive) | -1.35 (inactive) | -0.0604 (inactive) | -0.12 (inactive) | 0.357 | 0.0537 | -0.396 (inactive) | 0.164 | -1.46 | -2.2 (inactive) |
| O=C1CCCC=C1C(O)CCOCc1ccccc1 (centres undefined) | 0.123 | -1.76 (inactive) | -0.43 (inactive) | -0.0462 (inactive) | 0.602 (inactive) | -0.735 (inactive) | -0.88 (inactive) | -1.74 (inactive) | 0.104 | -0.0525 | -0.294 (inactive) | 0.0941 | -0.929 | -0.861 (inactive) |
| CO[C@H]([C@@H](C)[C@H](OC)c1ccccc1)[C@H](C)[C@@H](OC)[C@H](C)C(C)=O | 0.0132 | -1.22 (inactive) | 0.367 (inactive) | 0.758 (inactive) | -0.373 (inactive) | 0.135 (inactive) | -0.0566 (inactive) | -0.59 (inactive) | -0.0764 | -0.21 | 0.111 (inactive) | -0.694 | 0.117 | -1.36 (inactive) |
| COC(=O)CC=C[C@H](C)[C@@H](OCc1ccccc1Br)C(C)C | -0.285 | -0.553 (inactive) | -2.19 (inactive) | -0.216 (inactive) | 0.274 (inactive) | -0.158 (inactive) | 0.824 (inactive) | 0.661 (inactive) | -1.89 | 0.157 | 0.864 (inactive) | -0.039 | -0.0811 | -0.388 (inactive) |
| O=C(NN=C1C[C@@H](O)[C@@H](O)[C@@H]2[C@@H]3C(=O)N(c4cccc(Oc5ccccc5)c4)C(=O)[C@@H]3CC[C@H]12)OCc1ccccc1 | 0.615 | -0.841 (inactive) | -0.0525 (inactive) | 0.294 (inactive) | -0.708 (inactive) | -0.474 (inactive) | 0.578 (inactive) | 0.514 (inactive) | 0.49 | -0.141 | -0.132 (inactive) | 0.0323 | -1.43 | -3.8 (inactive) |
